# Compounds with a hit are over-represented: about 3.8% of the library has one in this group of screens.
# ATXN2 expr inh: ATXN2 expression inhibition; HEK-293 ATXN2-luciferase reporter, luminescence, 24 h; Potency, µM (highest dose often 57 µM), inactives show top-dose activity change, negative = inhibition, hits mostly inhibitors; 0.72% of 360,000 active; note: % is set by controls: 0 for no effect and ±100 for the full control effect; nearly all actives have a fitted effect of over 55% in size
#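 ATXN2-luciferase reporter cells (luciferase flanked by upstream and downstream ATXN2 gene portions) were treated 24 h at 37 °C with compounds at up to 57 uM. SteadyGlo luminescence gave expression; GF-AFC fluorescence gave viability.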
# TGFb inhibitor: TGF-b pathway inhibition | 1.2% of 410,000 active | HepG2 CAGA-GFP TGF-b/SMAD3 reporter, GFP fluorescence, 18 h; TGF-beta stimulated, 500 pg/mL final | Potency, µM (series often up to 46.1 µM), without a hit: at the top dose activity, negative = inhibition, hits mostly inhibitors; note: % is set by controls: 0 for no effect and ±100 for the full control effect; nearly all actives have a fitted effect of over 65% in size
#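 Inhibition of TGF-beta-driven CAGA-GFP reporter expression in HEPG2 cells is measured by cellular GFP fluorescence after 18 h stimulation with 500 pg/mL recombinant TGF-beta in 1% FBS medium at 37 degrees C.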
# A549 viability: A549 cytotoxicity, counter-screen for Nrf2 inhibitors; Potency, µM (series often up to 46 µM), without a hit: at the highest dose activity change, negative = cytotoxicity, usual class: inhibitors; AID 504648; A549 ARE-Fluc cells, CellTiter-Fluor viability, 18-24 h; 0.16% of 390,000 active; note: % is set by controls: 0 for no effect and ±100 for the full control effect
#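 A549 ARE-Fluc cells in 5% FBS OPTI-MEM, 5000 cells/well, rested 2 h then exposed to compounds in concentration-response for 18-24 h at 37 °C. Viability by CellTiter-Fluor fluorescence (Ex 405/Em 525) after 30 min; luciferase luminescence (BugLite, 15 min, RT) read afterwards.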
# HepG2 tox: kills HepG2 cells in TGF-b inhibitor counter-screen; AID 588856; HepG2 CAGA-GFP viability, ATP luminescence, 18 h; Potency, µM (top dose mostly 46.1 µM), for the others: top-dose activity change, negative = cytotoxicity, most hits filed as cytotoxic; 0.76% of 410,000 active
#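 CellTiter-Glo luminescence gave cytotoxicity after 18 hours at 37 degrees C. The cells were HepG2 CAGA-GFP in 1% FBS DMEM, stimulated with 500 pg/mL TGF-beta after compound addition. %Activity was normalised to no-cell wells (complete cell-killing) and DMSO (no toxicity), and curves were fitted and classified.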
# Nrf2 inh: inhibitors of Nrf2 signaling. A549 ARE-Fluc reporter, luciferase luminescence, 18-24 h. Potency, µM (doses to about 46 µM), without a hit: at the highest dose activity change, negative = inhibition, usual class: inhibitors. 2.1% of 360,000 active; note: % is set by controls: 0 for no effect and ±100 for the full control effect; nearly all actives have a fitted effect of over 60% in size
#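 Concentration-response testing used A549 ARE_Fluc cells at 5000 cells/well. Following an 18-24 h compound incubation, viability was read by fluorescence (Ex 405/Em 525) and luciferase output by luminescence.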
# S2 tox: reduces viability in counter-screen for ATXN expression inhibitors; 0.49% of 400,000 active; AID 651635; S2 cells (HEK-293 line with an ATXN2-luciferase reporter) viability, CellTiter-Fluor protease fluorescence, 24 h; Potency, µM (titrated, usually from 56.7 µM), hits mostly cytotoxic; note: nearly all actives have a fitted effect of over 40% in size
# * hit, by the source's call; i = inactive; ? = inconclusive; . = no result given; [ ] = another dose, or the depositor's remark. Calls come from the whole dose curve; as a rule, active = well fitted curve in the direction sought with a large enough effect; inconclusive = small, poorly fitted or top-dose-only effect, or another doubt; inactive = no such curve, though single readings can be large; an effect the other way counts as inactive or inconclusive. Potency is the fitted concentration of half-maximal effect.
SMILES,ATXN2 expr inh,TGFb inhibitor,A549 viability,HepG2 tox,Nrf2 inh,S2 tox
CN(CC(=O)Nc1ccccc1Cl)C(=O)c1cccc(S(=O)(=O)N2CCN(c3ccccc3)CC2)c1,-29%,?,-20%,-20%,21µM*,i
COC(=O)c1cccc(C23CC4(C2)[C@H](CN(Cc2cccnc2)[C@@H]4c2ccccc2)C3c2ccc(C(F)(F)F)cc2)c1 (some centres undefined),5%,-8%,2%,-21%,?,i
COc1cc(NC(=O)[C@@H](NC(=O)N2CCn3c2nc2ccccc23)C(C)C)cc(OC)c1,-10%,-1%,4%,-3%,-3%,i
Cc1cccc(Nc2nc(N)c([N+](=O)[O-])c(N3CCC(C)CC3)n2)c1,-6%,14µM*,?,-74%,18µM*,i
CN(C(=O)c1cccc(NC(=O)Cc2cccc([N+](=O)[O-])c2)c1)C1CCC1,?,?,0%,2%,?,?
Cc1ccccc1Cn1c(CN2CCC(C(=O)NCCN(C)C)CC2)cc2ccccc21,.,13µM*,-6%,10µM*,.,.
CSc1nc2sc3c(c2c(=O)n1Cc1ccccc1)CCC(C(C)(C)C)C3 (centres undefined),4%,0%,3%,-17%,5%,i
C=C1C(=O)[C@]23C[C@H]1CCC2[C@@]1(C)C(C[C@@H]3O)[C@](C)(C(=O)O)C[C@H](O)[C@@H]1O (some centres undefined),3%,-4%,.,-2%,.,i
O=c1[nH]c(=O)n(Cc2ccccc2)c2c1C(C(F)(F)F)(C(F)(F)F)N=C(c1ccco1)N2,7%,-15%,.,-32%,?,i
CN(Cc1nccn1C)C(=O)c1cc(COc2cccc(C(F)(F)F)c2)on1,29%,0%,?,-4%,-6%,i
Cc1ccc(-n2cc(CN3CCC(O)(c4ccccn4)CC3)c(-c3ccc(F)cc3)n2)cc1,1%,?,?,-51%,?,i
COc1ccc(C/C(N)=N/OC(=O)C(c2ccccc2)c2ccccc2)cc1OC,-15%,-1%,-7%,-32%,23µM*,i
O=S(=O)(NCc1ccc(F)cc1)c1ccc2[nH]c3c(c2c1)CCCC3,0%,18µM*,-16%,-103%,?,?
C=CCn1c(SCC(=O)Nc2ccc(N3CCOCC3)cc2)nc2ccccc2c1=O,-4%,-16%,-2%,0%,-15%,i
O=C(CSc1nc2c(c(=O)n1-c1ccccc1)SCC2)NCC1CCCO1 (centres undefined),2%,0%,3%,13%,?,i
CC[n+]1c(/C=C(\C)SC)sc2ccccc21,-24%,-25%,-18%,-13%,21µM*,i
Cc1cc(C)n2nc(SCC(=O)c3cc(C)n(CC4CCCO4)c3C)nc2n1 (centres undefined),-1%,3%,-5%,8%,10µM*,i
O=C1N=C(O)CN1/N=C\c1ccc(-c2ccc([N+](=O)[O-])cc2)o1,.,.,.,.,.,i
O=[N+]([O-])c1ccc(N/N=C2\CC3CC=CC23)cc1 (centres undefined),9%,?,?,-22%,?,?
COc1ccc(/C=C/C(=O)Nc2ccc3nc(N4CCCCC4)cc(C)c3c2)cc1OC,?,13µM*,-28%,-93%,10%[9.27 µM],?
CCCCCCSc1cc(-c2nc3ccc(Cl)cn3c2NCCCC)ccc1OC,6%,9%,0%,-1%,2%,i
COc1ccc2c(c1)C(SCC(=O)NCCc1ccc(Cl)cc1)CC(C)(C)O2 (centres undefined),28µM*,?,?,-30%,?,?
Cc1cc(OCC(=O)Nc2cccc(S(=O)(=O)N3CCCCC3)c2)ccc1Cl,-12%,?,-5%,-25%,-4%,i
O=[N+]([O-])c1ccc(Sc2ncccn2)c([N+](=O)[O-])c1,?,?,?,20µM*,23µM*,?
Cn1c(=O)n(C)c2cc([N+](=O)[O-])c(N3CCN(C(=O)c4ccccc4Br)CC3)cc21,?,-1%,?,-10%,18µM*,i
SMILES,ATXN2 expr inh,TGFb inhibitor,A549 viability,HepG2 tox,Nrf2 inh,S2 tox
Cc1ccc2c(=O)cc(C(=O)Nc3sc4c(c3C(=O)NCC3CCCO3)CCCC4)oc2c1C (centres undefined),1%,1%,5%,-1%,1%,i
CC(C)n1cnc2c(Nc3cccc(F)c3)nc(NCCO)nc21,-6%,-4%,-10%,-29%,-15%,i
O=c1[nH]c2ccc(NCc3ccccc3OCc3ccc(Cl)cc3)cc2[nH]1,?,?,-17%,-30%,?,?
CCc1ccc(CNC(=O)c2cnc3sc(N4CCCCC4)nn3c2=O)cc1,-1%,-4%,20%,-4%,11%,i
CCOC(=O)c1nn(-c2ccc(Cl)cc2)c2nnc(Cc3ccccc3)c(=O)n12,?,-2%,-7%,-12%,2%,?
CCOC(=O)c1c(C)oc2c1c(C=NCCC(=O)O)c(O)c1ccccc12,-32%,-26%,?,-13%,21µM*,?
CN(C)CCn1cnc2c(c1=N)C(c1ccccc1)c1ccc3ccccc3c1O2 (centres undefined),?,18µM*,-10%,-86%,2%,.
Cc1cccc(C)c1N(CC(=O)NCc1ccccc1)C(=O)c1csnn1,0%,-1%,3%,3%,7%,i
COc1ccc2c(c1)CC(N1CCN(C)CC1)c1cc(OC)ccc1S2 (centres undefined),28µM*,?,-1%,16µM*,?,?
COC(=O)C[C@@H]1C[C@H]2c3cc(NC(=O)C4CCC4)ccc3O[C@H]2[C@@H](CO)O1,5%,-2%,.,-12%,.,i
O=S(=O)(Cc1nnnn1-c1ccc(Br)cc1)c1ccccc1,.,-7%,.,-37%,.,i
Cc1cc2c(cc1C)N[C@]1(C[C@H]3CCCC(=O)N4CC[C@@H](C1)[C@@H]34)C(=NCc1ccccc1)N2,.,-21%,.,-15%,.,.
Clc1ccc(-n2cc(-c3ccc(Br)cc3)[n+]3c2CCCCC3)cc1,.,10%,-5%,-8%,-13%,i
NC(=O)c1cc(S(=O)(=O)Nc2ccc(OC(F)(F)F)cc2)cs1,.,3%,-3%,5%,18µM*,i
O=C(CSc1cn(CC(=O)N2CCCCCC2)c2ccccc12)Nc1ccccc1F,.,-15%,-11%,-17%,21µM*,.
CC(=O)N(CCC(Cc1ccccc1)c1ccc2c(c1)OCO2)Cc1ccc(Cl)cc1 (centres undefined),?,?,?,10µM*,?,?
COc1ccc(NC(=O)/C(Cl)=C(/Cl)S(=O)Cc2ccccc2Cl)cn1 (centres undefined),0.84µM*,3.5µM*,15µM*,11µM*,-135%,0.6µM*
CCCc1cc(=O)n2c(C(=O)Nc3ccc(OCC)cc3)c(C(=O)Nc3ccc(C)cc3)sc2n1,-2%,0%,-10%,-20%,4%,i
CCN(CC)CCN(C(=O)c1ccc2c(c1)CCCC2)c1nc2c(C)cccc2s1,-19%,?,-10%,-32%,1%,i
